Laboratory results taken from PubChem BioAssay (NCATS).
Results filed as inconclusive are left out. Activity calls are given as the source filed them. The call rests on the fitted dose curve; in most records, active means well fitted curve in the direction sought with a large enough effect; inconclusive means small, poorly fitted or top-dose-only effect, or another doubt; inactive means no such curve, though single readings can be large; an effect the other way counts as inactive or inconclusive.

Assays:
CASKI = test: Primary qHTS to identify gynecologic anti-cancer compounds using libraries of approved drugs and bioactive compounds (AID 1345084); conditions: Gynecologic cancer cell panel viability, ATPlite luminescence, 48 h; series mostly up to 57.5 µM; further: nearly all actives have a fitted effect of over 55% in size
Method in brief: (§1)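 Luminescence from the ATPlite ATP-monitoring reagent indicates viable cell number; lower signal means cytotoxicity. Cells received compound 16 h after seeding and were exposed for 48 h across five concentrations.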

Es-2 = test: as above; conditions: Gynecologic cancer cell panel viability, ATPlite luminescence, 48 h; series mostly up to 57.5 µM
Method in brief: as §1

HeLa = test: as above; conditions: Gynecologic cancer cell panel viability, ATPlite luminescence, 48 h; series mostly up to 57.5 µM
Method in brief: as §1

Hek293T = test: as above; conditions: Gynecologic cancer cell panel viability, ATPlite luminescence, 48 h, control line for the selectivity index; series mostly up to 57.5 µM
Method in brief: as §1

JEG-3 = test: as above; conditions: Gynecologic cancer cell panel viability, ATPlite luminescence, 48 h; series mostly up to 57.5 µM
Method in brief: as §1

OV90 = test: as above; conditions: Gynecologic cancer cell panel viability, ATPlite luminescence, 48 h; series mostly up to 57.5 µM
Method in brief: as §1

PA-1 = test: as above; conditions: Gynecologic cancer cell panel viability, ATPlite luminescence, 48 h; series mostly up to 57.5 µM
Method in brief: as §1

SKOV3 = test: as above; conditions: Gynecologic cancer cell panel viability, ATPlite luminescence, 48 h; series mostly up to 57.5 µM
Method in brief: as §1

Tov-21-G = test: as above; conditions: Gynecologic cancer cell panel viability, ATPlite luminescence, 48 h; series mostly up to 57.5 µM
Method in brief: as §1

Tov112D = test: as above; conditions: Gynecologic cancer cell panel viability, ATPlite luminescence, 48 h; series mostly up to 57.5 µM
Method in brief: as §1

[1] = Drug repurposing screens with cells derived from glioblastoma tumor samples (AID 1345199); conditions: GBM patient neurospheres viability, ATP luminescence, 48 h; further: nearly all actives have a fitted effect of over 40% in size
Method in brief: (§2)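 Four patient lines of CD133+ GBM neurospheres were screened at several concentrations; hits were retested in those lines plus three slower-growing GBM lines, using 48-hour treatment and ATP-based viability.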

astro = test: as above; conditions: viability, ATP luminescence, 48 h; series mostly up to 45.9 µM
Method in brief: as §2

[2] = at 45.9 µM (top of the series), tumour line B
[3] = at 45.9 µM (top of the series), tumour line D
[4] = at 46.1 µM (top of the series), tumour line C
[5] = at 46 µM (top of the series), tumour line A
On the % scale 0 is the no-effect control and ±100 the full control effect.

CCN(CC)C(=O)Nc1ccc(OCC(O)CNC(C)(C)C)c(C(C)=O)c1 (stereo not drawn)
inactive: Potency (CASKI) | Potency (Es-2) | Potency (HeLa) | Potency (Hek293T) | Potency (JEG-3) | Potency (OV90) | Potency (PA-1) | Potency (SKOV3) | Potency (Tov-21-G) | Potency (Tov112D) | activity, negative = cell killing [1, 2] -20.9% | activity, negative = cell killing [1, 3] 0.286% | activity, negative = cell killing [1, 4] -24.6% | Potency (astro)

O=C(O)c1ccccc1-c1ccc(C(F)(F)F)cc1
inactive: Potency (CASKI) | Potency (Es-2) | Potency (HeLa) | Potency (Hek293T) | Potency (JEG-3) | Potency (OV90) | Potency (PA-1) | Potency (SKOV3) | Potency (Tov-21-G) | Potency (Tov112D) | activity, negative = cell killing [1, 2] -7.48% | activity, negative = cell killing [1, 3] -6.37% | activity, negative = cell killing [1, 5] -14.4% | activity, negative = cell killing [1, 4] 1.99% | Potency (astro)

NC(N)=NCCC[C@H](N)C(=O)O
inactive: activity change, negative = cytotoxicity (CASKI) 1.66% [at 6.55 µM] | activity change, negative = cytotoxicity (Es-2) 2.88% [at 6.55 µM] | activity change, negative = cytotoxicity (HeLa) 8.2% [at 6.55 µM] | activity change, negative = cytotoxicity (Hek293T) 14.9% [at 6.55 µM] | activity change, negative = cytotoxicity (JEG-3) 7.79% [at 6.55 µM] | activity change, negative = cytotoxicity (OV90) 6.81% [at 6.55 µM] | activity change, negative = cytotoxicity (PA-1) 23.1% [at 6.55 µM] | activity change, negative = cytotoxicity (SKOV3) 0% [at 6.55 µM] | activity change, negative = cytotoxicity (Tov-21-G) -4.36% [at 6.55 µM] | activity change, negative = cytotoxicity (Tov112D) 4.12% [at 6.55 µM] | activity, negative = cell killing [1, 2] -14.6% | activity, negative = cell killing [1, 3] -0.948% | activity, negative = cell killing [1, 5] -22.1% | activity, negative = cell killing [1, 4] 18.8% | Potency (astro)

COc1cc2[nH]c(=O)[nH]c(=O)c2cc1OC
inactive: Potency (CASKI) | Potency (Es-2) | Potency (HeLa) | Potency (Hek293T) | Potency (JEG-3) | Potency (OV90) | Potency (PA-1) | Potency (SKOV3) | Potency (Tov-21-G) | Potency (Tov112D) | activity, negative = cell killing ([1]; at 20 µM (top of the series), tumour line C) -13.5% | activity, negative = cell killing ([1]; at 21.2 µM (top of the series), tumour line B) -9.77% | activity, negative = cell killing ([1]; at 21.2 µM (top of the series), tumour line D) 1.35% | activity, negative = cell killing ([1]; at 21.3 µM (top of the series), tumour line A) -29.6% | Potency (astro)

O=C(O)CN1C(=O)c2cccc3cccc(c23)C1=O
inactive: Potency (CASKI) | Potency (Es-2) | Potency (HeLa) | Potency (Hek293T) | Potency (JEG-3) | Potency (OV90) | Potency (PA-1) | Potency (SKOV3) | Potency (Tov-21-G) | Potency (Tov112D) | activity, negative = cell killing [1, 2] -8.91% | activity, negative = cell killing [1, 3] -13.3% | activity, negative = cell killing [1, 5] -27.1% | activity, negative = cell killing [1, 4] -19.2% | Potency (astro)

O=c1cc[nH]c(=O)[nH]1
inactive: Potency (CASKI) | Potency (Es-2) | Potency (HeLa) | Potency (Hek293T) | Potency (JEG-3) | Potency (OV90) | Potency (PA-1) | Potency (SKOV3) | Potency (Tov-21-G) | Potency (Tov112D) | activity, negative = cell killing [1, 2] -1.25% | activity, negative = cell killing [1, 3] -13.5% | activity, negative = cell killing [1, 5] -25.6% | activity, negative = cell killing [1, 4] -13% | Potency (astro)

CCN(CC)CCNC(=O)c1cc(Cl)c(N)cc1OC
inactive: Potency (CASKI) | Potency (Es-2) | Potency (HeLa) | Potency (Hek293T) | Potency (JEG-3) | Potency (OV90) | Potency (PA-1) | Potency (SKOV3) | Potency (Tov-21-G) | Potency (Tov112D) | activity, negative = cell killing [1, 2] -15.5% | activity, negative = cell killing [1, 3] -19.3% | activity, negative = cell killing [1, 4] 6.62% | Potency (astro)
